Compounds without any hit were thinned out: in the full panel of roughly 83,000, 20% have a hit.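 48-hour exposure, single concentration, 96-well plates; percent growth endpoint where 0 means no net growth. Active: below 10.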 Activity calls are given as the source filed them.
Each compound was assayed on SF-268 CNS (assay: NCI-60 one-dose screen, 48 h (100 = growth as untreated, 0 = no growth, -100 = all killed)). Settings: 10 µM.

Structure (SMILES) | growth
COc1cc(C2CC(=O)Nc3c2c(C)nn3-c2nc3ccccc3[nH]2)cc(OC)c1O (stereo not drawn) | 40.1% (inactive)
CCCCC(CC#N)(CCC)CCC | 101% (inactive)
COc1cc(C)c2sc3ccccc3c(=O)c2c1NCCN(C)C | 61.3% (inactive)
O=C(CCl)N1c2ccccc2Sc2ccc3ccccc3c21 | -59.4% (active)
CCOC(=O)Nc1ccc2c(c1)C(=O)N(CC)c1ccccc1O2 | 42.1% (inactive)
COc1ccc(/C=C(\c2cc(OC)c(OC)c(OC)c2)c2nnc(-c3cccs3)o2)cc1 | 42% (inactive)
COc1ccc(-c2cc(/C=C/C(=O)c3ccc(N)cc3)[nH]n2)cc1OC | 18.8% (inactive)
CCCCCCCCCCSC(=N)N (tested in a mixture with another compound) | 79.1% (inactive)
CC(=O)CS(C)(=O)=O | 104% (inactive)
Nc1ccc2c(c1)Cc1cc(N)c(Cl)cc1-2 | 113% (inactive)
CCOC(=O)c1cc(-c2ccccc2)nc(N)n1 | 106% (inactive)
CCCOCC(O)CNCCN (stereo not drawn) | 113% (inactive)
O=C(Nc1ccc(OCc2nnc(-c3ccccc3)o2)c(F)c1)Nc1ccc(Cl)c(Cl)c1 | 80.7% (inactive)
Cc1[nH]nc2c(=S)[nH]c(=O)[nH]c12 | 104% (inactive)
CCC(OC(=O)CC(C)C)c1ccccc1 (stereo not drawn) | 93.7% (inactive)
C/C=C\COc1cc(C)c(Cl)cc1Cl | 114% (inactive)
CC(=O)N(O)c1ccc(/C=C/c2ccccc2)cc1 | 12.4% (inactive)
CCOC(=O)c1c(C(F)(F)F)n([O-])c2ccc(OC)cc2[n+]1=O | 31.1% (inactive)
NCCNc1ccc2cc(-c3nc4ccccc4[nH]3)c(=O)oc2c1 | 92.3% (inactive)

Structure (SMILES) | growth
Nc1ccc(Sc2ccc3c4c2cccc4c(=O)n2c4ccccc4nc32)cc1 | 59.4% (inactive)
COc1cccc(C(=O)NNc2nc(N3CCOCC3)nc(N3CCN(C(c4ccccc4)c4ccccc4)CC3)n2)c1 | 71.5% (inactive)
C=CCN1C(=O)/C(=C\c2ccc3c(c2)CCC3)SC1=S | 102% (inactive)
COc1cccc(-c2nnc(COc3ccc(-c4nc5ccc(C)cc5[nH]4)cc3OC)o2)c1 | 101% (inactive)
CNC(=O)c1cc(Oc2ccc(NC(=O)Nc3ccc(Cl)c(C(C)(C)C)c3)c(F)c2)ccn1 | 59.1% (inactive)
CC(=O)/C(=C\c1ccc(Cl)cc1)c1ccccc1 | 23.9% (inactive)
Cc1cc(C)c(C(=O)OC(C)CNC2CCCCC2)c(C)c1 (stereo not drawn) | 99.7% (inactive)
CC(=O)Oc1ccc(C2=Cc3ccc(OC(C)=O)cc3OC2C)cc1 (stereo not drawn) | 57.9% (inactive)
CC(=O)Nc1nc(C)c(C(=O)NNC=O)s1 | 94.8% (inactive)
CCCCC(=O)N(c1ccc(Nc2c3ccccc3nc3cc([N+](=O)[O-])ccc23)cc1)S(C)(=O)=O | 53% (inactive)
O=C1/C(=C/c2ccc(O)cc2O)N=C2SCCCN12 | 96.9% (inactive)
Cc1ccc2c(c1)-c1cc(C)nn1-c1ccc(C#N)cc1O2 | 74.4% (inactive)
O=C(c1ccc(Cl)cc1)c1no[n+]([O-])c1C(=O)c1ccc(Cl)cc1 | 102% (inactive)
Nc1nsc(C(=O)c2ccc(O)cc2)n1 | 101% (inactive)
COc1ccc(C2=Cc3ccc(OC(C)=O)cc3OC2)cc1 | 87.9% (inactive)
Cc1nc2cc(-n3c(-c4ccc(F)cc4)nc4ccccc4c3=O)ccc2n1Cc1ccccc1 | 8.04% (active)
Cc1nnc2c3nnc(-c4ccc(Cl)cc4)n3c3ccccc3n12 | 100% (inactive)
Cc1cc(C)c2c(Nc3ncnc4c3sc3nc(C)cc(C)c34)n[nH]c2n1 | 103% (inactive)
CCCCNC(=O)Oc1ccc(/C(=C(\C)c2ccc(OC)cc2)c2ccc(OCCN3CCCCC3)cc2)cc1 | 66.9% (inactive)

Source: PubChem BioAssay (NCI)
